The target in assay [1] is Death-associated protein kinase 1 (Homo sapiens) (UniProt P53355). Particulars: at 1 µM.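 Also: each value is a mean inhibition figure.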
For assay [2], the target named is T1, Serine/threonine-protein kinase DCLK2 (Homo sapiens) (UniProt Q8N568).
T1 sequence (whole entry): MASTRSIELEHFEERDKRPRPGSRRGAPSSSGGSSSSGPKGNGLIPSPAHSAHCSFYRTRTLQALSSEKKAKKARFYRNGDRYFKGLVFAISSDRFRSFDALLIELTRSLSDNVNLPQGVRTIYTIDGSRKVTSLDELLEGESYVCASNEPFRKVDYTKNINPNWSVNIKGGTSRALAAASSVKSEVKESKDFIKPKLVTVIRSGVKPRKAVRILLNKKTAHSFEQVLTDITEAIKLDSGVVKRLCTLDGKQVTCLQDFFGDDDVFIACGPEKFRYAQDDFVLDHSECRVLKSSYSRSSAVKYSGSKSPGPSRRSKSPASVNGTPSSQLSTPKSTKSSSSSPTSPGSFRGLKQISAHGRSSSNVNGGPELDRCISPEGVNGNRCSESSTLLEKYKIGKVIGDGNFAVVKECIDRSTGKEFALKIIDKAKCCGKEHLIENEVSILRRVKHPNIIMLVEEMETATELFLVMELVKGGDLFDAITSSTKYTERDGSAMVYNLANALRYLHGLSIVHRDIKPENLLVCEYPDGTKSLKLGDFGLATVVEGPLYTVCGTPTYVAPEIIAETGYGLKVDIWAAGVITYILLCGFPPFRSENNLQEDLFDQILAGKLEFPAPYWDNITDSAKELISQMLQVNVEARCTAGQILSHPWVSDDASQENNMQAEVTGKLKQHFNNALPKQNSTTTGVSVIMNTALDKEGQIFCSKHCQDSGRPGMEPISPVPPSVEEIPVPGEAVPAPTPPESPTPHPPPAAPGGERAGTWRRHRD
As to conditions: at 0.1 µM.

The target in assay [3] is T1, Serine/threonine-protein kinase DCLK2 (Homo sapiens). As to conditions: at 1 µM.
Assay [4] concerns the target MAP kinase-activated protein kinase 2 (Homo sapiens) (UniProt P49137). As to conditions: at 0.1 µM.
The target is the same in assay [5]. Particulars: at 1 µM.
For assay [6], the target named is MAP kinase-activated protein kinase 3 (Homo sapiens) (UniProt Q16644). Particulars: at 0.1 µM.
MAP kinase-activated protein kinase 3 (Homo sapiens), sequence (Q16644 whole entry, looked up): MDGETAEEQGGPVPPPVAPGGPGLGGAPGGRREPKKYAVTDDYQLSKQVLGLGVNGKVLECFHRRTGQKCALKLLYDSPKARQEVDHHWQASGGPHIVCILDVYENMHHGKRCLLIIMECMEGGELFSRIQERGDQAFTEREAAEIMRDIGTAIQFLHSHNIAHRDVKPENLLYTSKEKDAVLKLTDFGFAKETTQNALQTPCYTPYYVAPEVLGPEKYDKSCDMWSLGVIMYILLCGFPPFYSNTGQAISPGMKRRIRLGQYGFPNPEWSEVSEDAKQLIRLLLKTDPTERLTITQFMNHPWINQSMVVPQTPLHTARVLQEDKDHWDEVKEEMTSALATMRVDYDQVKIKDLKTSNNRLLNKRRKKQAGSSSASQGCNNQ
Assay [7] has the same target. As to conditions: at 1 µM.
The target of assay [8] is Serine/threonine-protein kinase MARK1 (Homo sapiens) (UniProt Q9P0L2). Particulars: at 0.1 µM.
Serine/threonine-protein kinase MARK1 (Homo sapiens), sequence (Q9P0L2 whole entry, looked up): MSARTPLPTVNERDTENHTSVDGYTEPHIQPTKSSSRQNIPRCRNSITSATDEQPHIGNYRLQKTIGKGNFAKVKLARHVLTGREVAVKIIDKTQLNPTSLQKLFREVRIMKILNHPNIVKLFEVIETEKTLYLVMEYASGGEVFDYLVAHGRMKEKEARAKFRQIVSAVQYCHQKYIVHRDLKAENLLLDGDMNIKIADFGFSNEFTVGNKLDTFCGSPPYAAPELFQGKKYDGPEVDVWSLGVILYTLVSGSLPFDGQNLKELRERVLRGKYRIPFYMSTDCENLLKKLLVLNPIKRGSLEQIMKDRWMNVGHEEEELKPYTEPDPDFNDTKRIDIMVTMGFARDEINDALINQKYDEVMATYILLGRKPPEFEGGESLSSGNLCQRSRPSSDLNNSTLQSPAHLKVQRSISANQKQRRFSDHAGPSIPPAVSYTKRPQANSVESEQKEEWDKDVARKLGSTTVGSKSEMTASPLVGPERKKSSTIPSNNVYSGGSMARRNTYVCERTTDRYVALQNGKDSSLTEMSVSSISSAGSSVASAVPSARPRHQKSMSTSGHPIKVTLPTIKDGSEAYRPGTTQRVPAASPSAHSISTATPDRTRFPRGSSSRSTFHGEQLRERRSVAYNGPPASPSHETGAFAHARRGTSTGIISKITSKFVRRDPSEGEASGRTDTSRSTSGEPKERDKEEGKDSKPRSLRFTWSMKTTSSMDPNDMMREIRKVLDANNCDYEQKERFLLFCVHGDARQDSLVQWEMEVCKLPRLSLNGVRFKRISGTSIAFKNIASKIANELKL
For assay [9] the target is unchanged. Particulars: at 1 µM.
The target in assay [10] is MAP/microtubule affinity-regulating kinase 3 (Homo sapiens) (UniProt P27448). Particulars: at 0.1 µM.
MAP/microtubule affinity-regulating kinase 3 (Homo sapiens), sequence (P27448 whole entry, looked up): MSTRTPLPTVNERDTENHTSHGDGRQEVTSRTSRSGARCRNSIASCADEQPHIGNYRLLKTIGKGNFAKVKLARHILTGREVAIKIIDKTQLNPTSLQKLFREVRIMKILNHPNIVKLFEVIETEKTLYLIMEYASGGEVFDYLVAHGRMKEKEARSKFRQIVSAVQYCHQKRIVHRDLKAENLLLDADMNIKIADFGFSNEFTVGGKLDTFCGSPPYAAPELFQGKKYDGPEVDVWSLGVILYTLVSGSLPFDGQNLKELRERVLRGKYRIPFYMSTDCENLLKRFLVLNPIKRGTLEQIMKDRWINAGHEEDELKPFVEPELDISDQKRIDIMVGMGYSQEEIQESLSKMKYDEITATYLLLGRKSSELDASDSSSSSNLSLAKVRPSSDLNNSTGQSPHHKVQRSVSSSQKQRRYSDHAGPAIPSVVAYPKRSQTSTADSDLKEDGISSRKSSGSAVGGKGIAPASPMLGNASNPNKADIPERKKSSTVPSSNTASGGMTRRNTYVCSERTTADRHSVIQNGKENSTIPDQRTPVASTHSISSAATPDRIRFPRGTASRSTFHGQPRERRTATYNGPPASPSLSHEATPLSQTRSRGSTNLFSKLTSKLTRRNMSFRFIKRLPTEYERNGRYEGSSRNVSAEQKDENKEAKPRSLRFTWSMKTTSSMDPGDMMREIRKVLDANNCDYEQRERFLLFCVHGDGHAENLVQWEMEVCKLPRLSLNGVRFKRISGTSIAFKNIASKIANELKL
Assay [11] shares this target. As to conditions: at 1 µM.
Assay [12] addresses T2, MAP/microtubule affinity-regulating kinase 4 (Homo sapiens) (UniProt Q96L34).
T2 sequence (whole entry): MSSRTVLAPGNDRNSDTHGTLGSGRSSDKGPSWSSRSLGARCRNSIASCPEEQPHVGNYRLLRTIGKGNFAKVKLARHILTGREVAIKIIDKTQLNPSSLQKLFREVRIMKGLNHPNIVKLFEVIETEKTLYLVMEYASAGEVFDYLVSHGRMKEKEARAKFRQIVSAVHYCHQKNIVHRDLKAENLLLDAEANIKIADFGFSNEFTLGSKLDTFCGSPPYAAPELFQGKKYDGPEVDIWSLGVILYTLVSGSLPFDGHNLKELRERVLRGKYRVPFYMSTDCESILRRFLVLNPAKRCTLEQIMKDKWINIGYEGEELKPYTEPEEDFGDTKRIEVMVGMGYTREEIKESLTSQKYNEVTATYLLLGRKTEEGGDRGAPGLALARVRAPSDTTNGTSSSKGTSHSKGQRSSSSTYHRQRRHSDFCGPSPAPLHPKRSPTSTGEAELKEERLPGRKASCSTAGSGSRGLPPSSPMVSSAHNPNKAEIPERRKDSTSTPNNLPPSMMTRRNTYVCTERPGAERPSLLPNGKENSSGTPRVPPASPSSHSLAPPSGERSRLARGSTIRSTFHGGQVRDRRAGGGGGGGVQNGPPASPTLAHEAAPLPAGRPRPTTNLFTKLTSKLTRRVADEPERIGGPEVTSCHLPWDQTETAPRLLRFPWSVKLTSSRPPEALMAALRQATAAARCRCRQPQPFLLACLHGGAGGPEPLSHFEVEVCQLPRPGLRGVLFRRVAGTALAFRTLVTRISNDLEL
Particulars: at 0.1 µM.

Assay [13] concerns the target T2, MAP/microtubule affinity-regulating kinase 4 (Homo sapiens). Particulars: at 1 µM.
Assay [14] deals with Maternal embryonic leucine zipper kinase (Homo sapiens) (UniProt Q14680). Particulars: at 0.1 µM.
Maternal embryonic leucine zipper kinase (Homo sapiens), sequence (Q14680 whole entry, looked up): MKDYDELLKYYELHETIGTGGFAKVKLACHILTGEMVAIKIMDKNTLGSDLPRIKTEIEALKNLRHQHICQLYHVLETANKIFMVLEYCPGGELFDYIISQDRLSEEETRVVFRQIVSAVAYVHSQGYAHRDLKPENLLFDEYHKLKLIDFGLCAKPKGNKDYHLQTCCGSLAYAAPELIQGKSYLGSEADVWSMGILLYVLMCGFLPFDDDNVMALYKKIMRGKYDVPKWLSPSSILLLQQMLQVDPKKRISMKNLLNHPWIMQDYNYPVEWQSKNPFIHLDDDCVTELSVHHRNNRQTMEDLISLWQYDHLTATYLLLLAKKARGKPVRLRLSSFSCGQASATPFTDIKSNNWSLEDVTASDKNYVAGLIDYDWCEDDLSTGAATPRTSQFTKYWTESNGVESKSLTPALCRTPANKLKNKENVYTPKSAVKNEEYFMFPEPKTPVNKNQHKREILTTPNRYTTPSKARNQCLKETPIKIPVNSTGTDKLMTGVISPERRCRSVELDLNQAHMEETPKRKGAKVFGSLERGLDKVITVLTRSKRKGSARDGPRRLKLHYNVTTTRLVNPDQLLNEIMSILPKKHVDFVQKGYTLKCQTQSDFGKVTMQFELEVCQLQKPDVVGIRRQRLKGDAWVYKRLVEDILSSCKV
For assay [15] the target is unchanged. As to conditions: at 1 µM.
Assay [16] concerns the target MAP kinase-interacting serine/threonine-protein kinase 1 (Homo sapiens) (UniProt Q9BUB5). Particulars: at 0.1 µM.
Assay [17] has the same target. Particulars: at 1 µM.
For assay [18], the target named is MAP kinase-interacting serine/threonine-protein kinase 2 (Homo sapiens) (UniProt Q9HBH9). Particulars: at 0.1 µM.
Assay [19] shares this target. As to conditions: at 1 µM.
The target of assay [20] is Serine/threonine-protein kinase MARK2 (Homo sapiens) (UniProt Q7KZI7). As to conditions: at 0.1 µM.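 Also: mean percent inhibition of PAR-1Balpha kinase activity, reported from the GSK PKIS screen.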

MAP kinase-activated protein kinase 2 (Homo sapiens), sequence (P49137 whole entry, looked up): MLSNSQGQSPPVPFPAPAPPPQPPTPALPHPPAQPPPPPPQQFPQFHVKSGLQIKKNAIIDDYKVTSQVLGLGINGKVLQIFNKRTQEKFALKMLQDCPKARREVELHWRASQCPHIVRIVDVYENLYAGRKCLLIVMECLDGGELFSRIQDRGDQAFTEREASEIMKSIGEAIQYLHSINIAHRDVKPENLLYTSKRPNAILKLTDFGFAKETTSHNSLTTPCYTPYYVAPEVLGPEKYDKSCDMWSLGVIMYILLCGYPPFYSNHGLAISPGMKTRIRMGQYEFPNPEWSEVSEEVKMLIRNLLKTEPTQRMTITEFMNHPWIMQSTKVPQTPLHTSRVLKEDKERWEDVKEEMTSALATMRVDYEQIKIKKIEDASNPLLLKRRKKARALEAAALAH
Death-associated protein kinase 1 (Homo sapiens), sequence (P53355 whole entry, looked up): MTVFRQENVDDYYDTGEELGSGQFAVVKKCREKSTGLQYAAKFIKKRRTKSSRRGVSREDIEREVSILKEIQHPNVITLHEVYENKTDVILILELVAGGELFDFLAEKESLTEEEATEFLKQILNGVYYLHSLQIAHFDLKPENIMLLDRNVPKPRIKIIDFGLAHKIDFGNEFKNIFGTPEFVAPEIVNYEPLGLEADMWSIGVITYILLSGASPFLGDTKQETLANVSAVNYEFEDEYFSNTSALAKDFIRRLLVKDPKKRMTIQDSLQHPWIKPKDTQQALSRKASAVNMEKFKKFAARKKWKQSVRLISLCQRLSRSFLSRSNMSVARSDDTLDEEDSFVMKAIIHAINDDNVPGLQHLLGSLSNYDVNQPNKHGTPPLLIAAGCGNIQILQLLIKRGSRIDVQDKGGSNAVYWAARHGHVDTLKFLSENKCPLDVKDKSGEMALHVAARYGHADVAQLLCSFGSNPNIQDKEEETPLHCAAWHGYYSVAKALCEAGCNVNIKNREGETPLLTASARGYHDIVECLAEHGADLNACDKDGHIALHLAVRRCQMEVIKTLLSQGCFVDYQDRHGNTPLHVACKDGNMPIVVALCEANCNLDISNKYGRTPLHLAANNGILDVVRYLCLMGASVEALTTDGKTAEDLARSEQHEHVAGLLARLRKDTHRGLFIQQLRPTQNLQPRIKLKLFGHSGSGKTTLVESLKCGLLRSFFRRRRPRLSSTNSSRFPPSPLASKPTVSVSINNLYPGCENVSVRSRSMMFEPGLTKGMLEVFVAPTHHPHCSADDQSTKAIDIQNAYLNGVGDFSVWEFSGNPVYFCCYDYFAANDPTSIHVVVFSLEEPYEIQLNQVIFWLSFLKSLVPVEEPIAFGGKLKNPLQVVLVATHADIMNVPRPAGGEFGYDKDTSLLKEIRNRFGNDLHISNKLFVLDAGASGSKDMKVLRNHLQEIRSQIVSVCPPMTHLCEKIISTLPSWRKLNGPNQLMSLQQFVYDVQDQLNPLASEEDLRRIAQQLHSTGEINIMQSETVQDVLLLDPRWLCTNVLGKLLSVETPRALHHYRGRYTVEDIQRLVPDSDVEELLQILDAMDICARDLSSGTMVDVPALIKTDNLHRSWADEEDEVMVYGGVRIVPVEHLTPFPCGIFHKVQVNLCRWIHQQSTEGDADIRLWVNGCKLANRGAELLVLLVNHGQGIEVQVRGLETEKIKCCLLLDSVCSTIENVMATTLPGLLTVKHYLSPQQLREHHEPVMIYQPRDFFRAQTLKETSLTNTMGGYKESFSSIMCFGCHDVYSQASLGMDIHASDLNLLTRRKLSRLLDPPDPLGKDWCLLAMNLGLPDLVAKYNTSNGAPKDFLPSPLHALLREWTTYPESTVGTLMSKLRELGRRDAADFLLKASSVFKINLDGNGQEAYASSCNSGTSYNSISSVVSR
MAP kinase-interacting serine/threonine-protein kinase 1 (Homo sapiens), sequence (Q9BUB5 whole entry, looked up): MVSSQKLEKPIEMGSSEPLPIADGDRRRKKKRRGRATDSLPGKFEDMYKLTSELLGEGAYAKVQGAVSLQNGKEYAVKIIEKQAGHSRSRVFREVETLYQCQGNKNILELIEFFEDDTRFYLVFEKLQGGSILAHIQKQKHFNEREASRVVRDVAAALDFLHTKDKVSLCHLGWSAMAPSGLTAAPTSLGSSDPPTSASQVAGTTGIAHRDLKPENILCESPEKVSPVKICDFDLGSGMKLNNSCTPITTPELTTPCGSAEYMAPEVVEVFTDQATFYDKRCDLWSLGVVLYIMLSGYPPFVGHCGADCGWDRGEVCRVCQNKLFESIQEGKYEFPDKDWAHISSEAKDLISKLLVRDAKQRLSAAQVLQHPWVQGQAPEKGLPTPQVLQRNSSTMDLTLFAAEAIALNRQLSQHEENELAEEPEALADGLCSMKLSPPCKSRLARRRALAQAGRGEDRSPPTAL

Turning to `CCn1c(-c2nonc2N)nc2cncc(C(=O)N3CCNCC3)c21`, the inhibition in assay [1] turned out to be 8.15%; in assay [2], 0.84%; in [3], 1.96%; in [4], 2.84%; in assay [5], 5.04%; in assay [6] it was 6.65%. Besides, the inhibition in assay [7] stood at 10.7%; in assay [8] it was 2.63%; in assay [9] it was 3.48%; in [10] it was 5.76%; in assay [11], 7.99%; in [12] it was 2.3%. Moreover, the inhibition in assay [13] came out at 1.48%; in [14] it was 6.1%; in assay [15], 9.51%; in assay [16], 2.42%; in [17], 2.99%; in assay [18], 1.78%. For the same compound, the values for the inhibition in [19] and in assay [20] were 0.78% and 2.18%, respectively.

On to `COc1ccc(COc2ccc(Cc3cnc(N)nc3N)cc2OC)cc1`, for which the inhibition came to 9.42% in assay [1]; 0.28% in [2]; 8.82% in assay [3]; 2.95% in assay [4]; 3.22% in assay [5]; 6.15% in [6]. Besides, the inhibition in assay [7] was 7.43%; in assay [8], 2.6%; in assay [9], 0.09%; in assay [10] it was 4.54%; in assay [11] it was 2.06%; in assay [12] it was 2.83%. Further, the inhibition in assay [13] is 1.47%; in assay [14], 0.82%; in assay [15], -1.43%; in assay [16] it was 10.8%; in assay [17] it was 0.82%; in [18], 3.14%. Also, the inhibition in [19] was 0.25%; in assay [20], 1.26%.

`Fc1cccc(COc2ccc(Nc3ncnc4sc(-c5cccs5)cc34)cc2Cl)c1`: the inhibition is -9.5% in assay [1]; -1.25% in assay [2]; 2.62% in assay [3]; -2.05% in [4]; -2.63% in assay [5]; -4.76% in assay [6]. Further, the inhibition in assay [7] was -5.22%; in assay [8], 0.88%; in assay [9] it was 2.73%; in [10], 0.02%; in [11], 3.4%; in [12], 0.59%. Moreover, the inhibition came out at 1.48% in [13]; 2.25% in assay [14]; 3.16% in assay [15]; 2.11% in assay [16]; 5.61% in [17]; 1.36% in assay [18]. The inhibition in assay [19] was found to be 5.08%; in assay [20], 1.15%.

As to `COc1ccc(-c2coc3ncnc(N)c23)cc1`, the inhibition is 12.9% in assay [1]; 0.87% in assay [2]; -0.02% in assay [3]; 3.78% in [4]; 4.6% in assay [5]; 10.7% in [6]. For the same compound, the inhibition is 11.6% in [7]; 4.41% in [8]; 3.73% in assay [9]; 5.6% in assay [10]; -0.28% in assay [11]; 3.62% in assay [12]. Besides, the inhibition in assay [13] was found to be 2.28%; in assay [14], 4.21%; in assay [15] it was 5.33%; in assay [16] it was 2.45%; in [17], 4.3%; in [18], 0.67%. Moreover, the results for the inhibition in [19] and in assay [20] were 0.83% and 0.91%, respectively.

In the case of `COc1cc(C=NNc2ncnc3c2cnn3-c2ccccc2)ccc1O`, the inhibition is -5.67% in [1]; 1.34% in assay [2]; -4.27% in [3]; -1.87% in assay [4]; -2.21% in assay [5]; -3.81% in assay [6]. In addition, the inhibition is -2.84% in [7]; 2.3% in [8]; 8.38% in assay [9]; 3.21% in [10]; 18.2% in assay [11]; 1.61% in assay [12]. Further, the inhibition in assay [13] was found to be 11.3%; in assay [14], 6.74%; in assay [15] it was 43.8%; in assay [16] it was 12.1%; in assay [17] it was 49.9%; in assay [18], 13.7%. The inhibition is 52% in assay [19] and -0.32% in [20].

Consider `CC1=C(C(=O)Nc2ccc3[nH]ncc3c2)C(c2ccc(F)cc2)NC(=O)N1` (stereo not given), for which the inhibition is 1.59% in assay [1]; 1.36% in [2]; -0.03% in assay [3]; 1.48% in [4]; 1.87% in assay [5]; 1.46% in assay [6]. For the same compound, the inhibition in assay [7] was 1.05%; in [8], 2.81%; in assay [9], 9.5%; in assay [10], 0.23%; in assay [11], 8.67%; in assay [12], 0.77%. Besides, the inhibition turned out to be 4.62% in assay [13]; 2.13% in [14]; 6.05% in [15]; 2.34% in assay [16]; 46.2% in assay [17]; 3.85% in [18]. Further, the inhibition in [19] is 65.3%; in assay [20], -0.93%.

Usually inhibition stands for the drop in the measured response relative to a control, in per cent.

The record behind these values is ChEMBL document CHEMBL1961873, “Compounds: GSK PKIS; Assays: Nanosyn kinase panel” (2012).
